Entries with a potency or affinity are not part of this list. Results filed as inconclusive are left out. Active and inactive are the calls of the source.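 Rule for the calls: active = in every test run, a fitted half-maximal concentration for signal decrease at or below twice the highest tested concentration; inconclusive = runs disagree, flat 30 to 70% decrease, or poor fit; inactive = the rest.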
Test: activation of miR-122 Renilla sensor silencing – cell-based, Huh7 psiCHECK-miR122, Renilla luciferase, cherry-picked, dose response (AID 651956);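 note: Renilla luciferase from a miR-122 sensor reporter so lower signal means miR-122 activation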

| Structure (SMILES) | outcome |
| --- | --- |
| O=C1NC(=O)N(CCC2=CCCCC2)C(=O)/C1=C\c1cccs1 | inactive |
| COc1ccc(C2SCC(=O)Nc3c2c(=O)[nH]n3C2CCCCCC2)cc1 (centres undefined) | inactive |
| O=C(c1ccco1)c1cn(Cc2ccccc2Cl)c2ccccc12 | inactive |
| COc1ccc2c(c1)c(CCN)c(C)n2Cc1ccccc1 | inactive |
